Screening results as filed in PubChem BioAssay.
TexasRed fluor: Texas Red fluorescence interference in TRb-SRC2 counter-screen. hit rate 0.29% among 280,000. Potency, µM (highest dose often 106 µM), for inactives: top-dose fluorescence change, negative = quenching. TRb/SRC2 Texas Red total fluorescence interference; active means well fitted curve in either direction with a large enough effect; inconclusive means small, poorly fitted or top-dose-only effect
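Human TRb ligand-binding domain at 0.6 uM with 20 nM Texas Red SRC2 peptide in Tris buffer containing 1 uM T3 and 5% DMSO, incubated with compound 5 h at ambient temperature. Total fluorescence (555/632 nm) calculated as parallel + 2 × perpendicular.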
TRb-SRC2 inh: disrupts binding of human TR beta to SRC2; AID 1469; P10828; TRbeta-SRC2 peptide binding, fluorescence polarization; receptor liganded with 1 µM T3; Potency, µM (titrated, usually from 106 µM), for inactives: top-dose activity change, negative = inhibition, actives largely listed as inhibitors; hit rate 0.065% among 280,000;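 further: plate controls were bound peptide for no effect and peptide without receptor for full effect; nearly all actives have a fitted effect of over 50% in size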
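TRb LBD 0.6 uM + Texas Red SRC2 peptide 20 nM, 1 uM T3, Tris buffer w/ 5% DMSO; compound pinned, 5 h RT; FP read ex 555/em 632; normalized to unbound and bound controls.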
Tau fluor counter: counter-screen for tau fibril formation inhibitors | tau K18 P301L Alexa594 fluorescence, heparin fibrillization | Potency, µM (titrated, usually from 57.7 µM), without a hit: at the top dose activity change, negative = decrease | hit rate 0.93% among 280,000 | AID 1463; further: nearly all actives have a fitted effect of over 55% in size
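Human tau K18 P301L (15 uM unlabeled, 0.24 uM Alexa 594-labeled) in 100 mM sodium acetate pH 7 with 20 uM heparin, 6 hr at 37 C. ThT 30 uM added, 1 hr ambient; Alexa 594 FP and total fluorescence read at 555/632 nm.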
Tau fibril ThT: blocks human tau fibril formation measured by thioflavin T. P10636. recombinant tau K18 P301L (four-repeat tau fragment), heparin-induced fibrillization, ThT fluorescence. Potency, µM (titrated, usually from 57.4 µM), inactives show at the top dose activity, negative = inhibition, most hits filed as inhibitors. hit rate 2.1% among 270,000; further: nearly all actives have a fitted effect of over 55% in size
Target sequence (P10636 561-689 P618L limits assumed): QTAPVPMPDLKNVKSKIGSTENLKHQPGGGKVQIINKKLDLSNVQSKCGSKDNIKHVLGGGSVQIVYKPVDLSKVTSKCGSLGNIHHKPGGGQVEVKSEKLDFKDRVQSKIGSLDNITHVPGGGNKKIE
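In this qHTS, human K18 P301L tau is incubated with compound and heparin for 6 hr at 37 C, and Thioflavin T fluorescence then reports fibril load.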
GoLoco inh red: blocks human Gai1 binding to RGS12 GoLoco peptide, red readout; Gai1:RGS12 GoLoco peptide FP, rhodamine, 10 min; Potency, µM (doses to about 61.6 µM), inactives show at the top dose activity, negative = inhibition, hits mostly inhibitors; hit rate 0.44% among 230,000; P63096; active means well fitted inhibition curve with a large enough effect, not every such curve was filed as active; inactive means no such curve, though single readings can be large or run the other way; further: nearly all actives have a fitted effect of over 30% in size
Target sequence (P63096 whole entry, looked up): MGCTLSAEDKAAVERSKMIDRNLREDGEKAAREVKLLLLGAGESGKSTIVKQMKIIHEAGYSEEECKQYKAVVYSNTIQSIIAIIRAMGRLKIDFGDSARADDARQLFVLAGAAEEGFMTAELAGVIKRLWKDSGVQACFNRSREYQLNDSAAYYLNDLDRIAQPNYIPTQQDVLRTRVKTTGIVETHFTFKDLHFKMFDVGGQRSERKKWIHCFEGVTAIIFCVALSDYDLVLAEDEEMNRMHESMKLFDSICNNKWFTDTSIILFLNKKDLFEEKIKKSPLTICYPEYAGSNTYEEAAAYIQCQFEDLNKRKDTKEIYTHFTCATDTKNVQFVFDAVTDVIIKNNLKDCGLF
Tau FP inhib: inhibitors of human tau fibril formation; P10636; K18 P301L tau heparin fibrillization, Alexa594 FP, 6 h; Potency, µM (doses to about 57.7 µM), for inactives: top-dose activity, negative = inhibition, actives largely listed as inhibitors; hit rate 0.39% among 280,000; AID 1468; further: nearly all actives have a fitted effect of over 55% in size
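FP of Alexa 594-tau after heparin (20 uM) induction. Substrate: human K18 P301L, 15 uM unlabeled, 0.24 uM labeled. Buffer 100 mM sodium acetate pH 7. 6 hr, 37 C.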
Numbers without * were called inactive; ! = not confirmed by another sample; [ ] = dose if it differs, or a comment. In the library only some 3.2% were active in any assay of this set; here they are far more common. Unless noted, the call rests on the fitted dose curve; in most records, active means well fitted curve in the direction sought with a large enough effect; inconclusive means small, poorly fitted or top-dose-only effect, or another doubt; inactive means no such curve, though single readings can be large; an effect the other way counts as inactive or inconclusive. Unless noted, on the % scale 0 is the no-effect control and ±100 the full control effect; potency means the concentration at half of the fitted maximal effect.

`CN(C)C(=S)SSC(=S)N(C)C` gave TexasRed fluor -1%[201 µM], TRb-SRC2 inh 2%[201 µM], Tau fluor counter -18%, Tau fibril ThT inconclusive, GoLoco inh red 3.2µM*! and Tau FP inhib inconclusive.
For CCC(C)n1c(O)c(/C=N/Nc2ccccc2)c(=O)[nH]c1=S (stereo unspecified) the results were TexasRed fluor 0%, TRb-SRC2 inh -2%, Tau fluor counter inconclusive, Tau fibril ThT 18µM*, GoLoco inh red 119% and Tau FP inhib -8%.
Screening C=CCc1cc(C=C2C(=O)N(C)C(=O)N(C)C2=O)cc(OCC)c1OCc1ccccc1 returned TexasRed fluor 1%, TRb-SRC2 inh -11%, Tau fluor counter -14%, Tau fibril ThT 25µM*, GoLoco inh red 25% and Tau FP inhib inconclusive.
`C=CC(=O)NCO` gave TexasRed fluor -2%[5.17e+03 µM] and TRb-SRC2 inh -3%[5.17e+03 µM].
`CCOP(=O)(OCC)OP(=O)(OCC)OCC` gave TexasRed fluor -1%[201 µM] and TRb-SRC2 inh 6%[201 µM].
CC(C)[C@@]1(NC(=O)[C@H]2CC3c4cccc5[nH]cc(c45)C[C@H]3N(C)C2)O[C@@]2(O)C3CCCN3C(=O)[C@@H](Cc3ccccc3)N2C1=O (stereo partly specified) was read as TexasRed fluor -3%, TRb-SRC2 inh 10%, Tau fluor counter 2.5µM*[quencher], Tau fibril ThT inconclusive, GoLoco inh red 12% and Tau FP inhib inconclusive.
Nc1c(C(=O)Nc2ccc(F)c(Cl)c2)sc2nc3c(cc12)N1CCC3CC1 was read as TexasRed fluor 2%, TRb-SRC2 inh 1%, Tau fluor counter inconclusive, Tau fibril ThT inconclusive and Tau FP inhib 17%.
COC[C@H]1OC(=O)c2coc3c2[C@@]1(C)C1=C(C3=O)[C@H]2CCC(=O)[C@@]2(C)C[C@H]1OC(C)=O was read as TexasRed fluor 24%, TRb-SRC2 inh -23%, Tau fluor counter inconclusive, Tau fibril ThT 14µM*, GoLoco inh red -1% and Tau FP inhib 28µM*.
Screening CC1=CC(=O)c2c(O)cccc2C1=O returned TexasRed fluor -10%, TRb-SRC2 inh -6%, Tau fluor counter 2.2µM*[quencher], Tau fibril ThT 2.5µM*, GoLoco inh red -8% and Tau FP inhib 3.2µM*.
For O=C1NC(=O)C(=Cc2ccccc2Oc2ccc(F)cc2)C(=O)N1 the results were TexasRed fluor 1%, TRb-SRC2 inh 0%, Tau fluor counter -4%, Tau fibril ThT inconclusive, GoLoco inh red 19% and Tau FP inhib 3%.
`Cc1cc(C=C2C(=O)NC(=O)NC2=O)c(C)n1-c1ccc2c(c1)OCO2` gave TexasRed fluor 3%, TRb-SRC2 inh 1%, Tau fluor counter -29%, Tau fibril ThT inconclusive, GoLoco inh red 26% and Tau FP inhib inconclusive.
Screening CCCCN1C(=O)/C(=C\c2ccco2)C(=O)N(CCc2ccccc2)C1=O returned TexasRed fluor 28µM*[fluorescent], TRb-SRC2 inh inconclusive, Tau fluor counter -9%, Tau fibril ThT inconclusive, GoLoco inh red 134% and Tau FP inhib 1%.
Screening CCCN1CCc2cccc3c2C1Cc1ccc(O)c(O)c1-3 (stereo unspecified) returned TexasRed fluor -7%, TRb-SRC2 inh 2%, Tau fluor counter 18µM*[quencher], Tau fibril ThT 14µM*, GoLoco inh red 22% and Tau FP inhib 32µM*.
`O=[N+]([O-])c1ccc(N2CCCCC2)c2ncccc12` gave TexasRed fluor -1%, TRb-SRC2 inh 12%, Tau fluor counter inconclusive, Tau fibril ThT 16µM*, GoLoco inh red -7% and Tau FP inhib -15%.
Screening COC1=CC23CCCN2CCc2cc4c(cc2C3C1O)OCO4 (stereo unspecified) returned TexasRed fluor -2%, TRb-SRC2 inh 2%, Tau fluor counter inconclusive, Tau fibril ThT 35µM*, GoLoco inh red 1% and Tau FP inhib inconclusive.
For CCc1ccc(N2NC(=O)/C(=C/C=C/c3ccco3)C2=O)cc1 the results were TexasRed fluor 1%, TRb-SRC2 inh 10%, Tau fluor counter 10µM*[quencher], Tau fibril ThT 8.9µM*, GoLoco inh red 21% and Tau FP inhib inconclusive.
`Cn1ncnc2c(=O)n(C)c(=O)nc1-2` gave TexasRed fluor -3%, TRb-SRC2 inh inconclusive, Tau fluor counter -11%, Tau fibril ThT 11µM*, GoLoco inh red -14% and Tau FP inhib inconclusive.
CCCCC(=O)N/N=C/c1c(O)n(C2CC2)c(=S)[nH]c1=O was read as TexasRed fluor -3%, TRb-SRC2 inh 1%, Tau fluor counter -9%, Tau fibril ThT inconclusive, GoLoco inh red 25% and Tau FP inhib 6%.
For Cc1ccc(N2C(=O)NC(=O)/C(=C/C=C/c3ccco3)C2=O)cc1 the results were TexasRed fluor 22%, TRb-SRC2 inh 23%, Tau fluor counter -12%, Tau fibril ThT 14µM*, GoLoco inh red 23% and Tau FP inhib inconclusive.
`Clc1ccc(-c2cc(Cl)c(Cl)cc2Cl)cc1Cl` gave TexasRed fluor -1%[201 µM] and TRb-SRC2 inh 1%[201 µM].
`COc1cc(CC2(CCc3ccncc3)C(=O)NC(=O)NC2=O)cc(OC)c1OC` gave TexasRed fluor 3%, TRb-SRC2 inh -3%, Tau fluor counter -6%, Tau fibril ThT -9%, GoLoco inh red 12% and Tau FP inhib -17%.
For Brc1ccc(Br)cc1 the results were TexasRed fluor 2%[201 µM] and TRb-SRC2 inh -5%[201 µM].
O=C1C(Cl)=C(Cl)C(=O)C(Cl)=C1Cl was read as TexasRed fluor -10%, TRb-SRC2 inh -3%, Tau fluor counter 14µM*[quencher], Tau fibril ThT 1.4µM*, GoLoco inh red 0.22µM* and Tau FP inhib 1.4µM*.
Screening CN1C(=O)[C@]23CC4=CC=C[C@H](O)[C@H]4N2C(=O)[C@@]1(CO)SS3 returned TexasRed fluor -1% and TRb-SRC2 inh -7%.
For C[C@@]12CC[C@H]3[C@H](CCC4=CC(=O)CC[C@H]43)[C@H]1CC[C@H]2OC1(O)C(=O)c2ccccc2C1=O the results were GoLoco inh red 9%[14.2 µM].
CCC[CH2][Sn]([CH2]CCC)([CH2]CCC)[O][Sn]([CH2]CCC)([CH2]CCC)[CH2]CCC was read as TexasRed fluor 3%[201 µM] and TRb-SRC2 inh -3%[201 µM].
CCN1C(=O)C(=Cc2cc(C)n(C3CC3)c2C)C(=O)N(CC)C1=S was read as TexasRed fluor -2%, TRb-SRC2 inh -6%, Tau fluor counter -5%, Tau fibril ThT inconclusive, GoLoco inh red 189% and Tau FP inhib -4%.
For CC(C)c1cc2c(c(O)c1O)[C@]1(C(=O)O)CCCC(C)(C)C1CC2 (stereo partly specified) the results were TexasRed fluor -2%, TRb-SRC2 inh 3%, Tau fluor counter inconclusive, Tau fibril ThT 28µM*, GoLoco inh red -9% and Tau FP inhib inconclusive.
For CNC(=O)Oc1cccc(-c2cn3cc(OC(=O)NC)ccc3n2)c1 the results were TexasRed fluor inconclusive, TRb-SRC2 inh inconclusive, Tau fluor counter inconclusive, Tau fibril ThT 14µM*, GoLoco inh red -5% and Tau FP inhib -12%.
`CN(C)c1nc(=O)n(C2CCCCC2)c(=O)n1C` gave TexasRed fluor -2%[201 µM] and TRb-SRC2 inh -2%[201 µM].
